# Measured values reported in PubChem BioAssay.
# Results filed as inconclusive are left out. The source made the active and inactive calls. Unless noted, no cut-off is given here; in the data, nearly all actives have AC50 up to about 26 µM.
# Key:
# [1] = viability loss in pontine glioma line – cell-based, SU-DIPG-XVII, MIPE5.0, CellTiter-Glo, qHTS, dose response (AID 1347060); conditions: CellTiter-Glo ATP luminescence;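 for AC50: cells exposed to compound for 48 hours before viability readout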
# [2] = viability loss in pontine glioma line – cell-based, SU-DIPG-XIII, MIPE5.0, CellTiter-Glo, qHTS, dose response (AID 1347064; cut-off not given, nearly all actives have AC50 up to about 23 µM;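 for AC50: cells exposed to compound for 48 hours before the viability read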); conditions: CellTiter-Glo ATP luminescence
# [3] = viability loss in pontine glioma line – cell-based, SU-DIPG-XXV, MIPE5.0, CellTiter-Glo, qHTS, dose response (AID 1347065); conditions: CellTiter-Glo ATP luminescence;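 note: cells exposed to compound for 48 hours before ATP readout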
# [4] = JHH-DIPG-1 glioma cell viability, MIPE5.0 library, CellTiter-Glo luminescence, qHTS (AID 1347067); conditions: JHH-DIPG-1 glioma viability, CellTiter-Glo ATP luminescence;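 note: cells exposed to compound for 48 hours before readout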
# [5] = viability loss with induced miR-34 in A549 – imaging, A549 dox-inducible miR-34, nuclei and caspase counts, primary screen (AID 1347080;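 active = compounds whose cell count with miR-34 switched on is under 0.7 times the count with it off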); conditions: A549 miR-34 inducible, Hoechst nuclei count, 48 h
# [6] = MELAS cybrid and Rieske KO viability enhancers – cell-based, MELAS cybrids, Rieske KO mouse fibroblasts, CellTiter-Glo, primary screen (AID 1508586;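 active = mean z-score across replicates of 1.96 or higher in either the MELAS or the Rieske mutant cell line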;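 note: z relative to plate mean and SD of compound and empty wells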); conditions: low glucose
# [7] = growth inhibition of DIPG cells – cell-based, MIPE5.0 library, qHTS (AID 1347068; cut-off not given, nearly all actives have IC50 up to about 30 µM;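 for IC50: cells exposed to compound for 48 hours before viability readout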); conditions: SU-DIPG-XXV viability
# [8] = stronger effect = lower value, cell number ratio, induced over uninduced
# [9] = measured here: relative caspase fold change +Dox/-Dox
# [10] = measured here: total cells with miR-34 induction, stronger effect = lower value
# [11] = measured here: total cells without miR-34 induction
# [12] = MELAS cybrid survival, CellTiter-Glo 48 h, stronger effect = higher value
# [13] = Rieske KO mouse fibroblast survival, CellTiter-Glo 72 h
smiles,measurement,setting,value
COc1cc2ncnc(Oc3cccc(NC(=O)Nc4cc(C(C)(C)C(F)(F)F)on4)c3)c2cc1OC,AC50,[1],5.9 µM (active)
same,AC50,[2],16.6 µM (active)
same,AC50,[3],10.5 µM (active)
same,AC50,[4],14.8 µM (active)
same,fold change,[5]; [8],0.934 (inactive)
same,fold change,[5]; [9],0.373
same,cell count,[5]; [10],3270
same,cell count,[5]; [11],3490
same,z-score,[6]; [12],-0.488 (inactive)
same,z-score,[6]; [13],1.15
O=C1CC(c2c[nH]c3ccc(F)cc23)C(=O)N1 (stereo not given),outcome,[1],inactive
same,outcome,[2],inactive
same,outcome,[3],inactive
same,outcome,[7],inactive
COc1cc2c(cc1OC(C)C)[C@H](c1ccc(Cl)cc1)N(c1ccc(N(C)CC3CCC(N4CCN(C)C(=O)C4)CC3)cc1)C(=O)C2 (stereo not given in full),AC50,[1],26.3 µM (active)
same,AC50,[2],20.9 µM (active)
same,AC50,[3],26.3 µM (active)
same,IC50,[7],29.5 µM (active)
Cc1ccc(Nc2ncc3c(n2)N(C)C(=O)N(c2cc(NC(=O)c4cccc(C(F)(F)F)c4)ccc2C)C3)cn1,AC50,[1],0.105 µM (active)
same,AC50,[2],0.0742 µM (active)
same,AC50,[3],0.0118 µM (active)
same,IC50,[7],0.0742 µM (active)
Cc1ncc(Cl)cc1NCc1ccc(C(=O)NC(CC2CCCC2)C(=O)NC2CC2)s1 (stereo not given),outcome,[1],inactive
same,outcome,[2],inactive
same,outcome,[3],inactive
same,outcome,[7],inactive
C[C@@H](O)[C@@H]1NC(=O)[C@H](CCCCN)NC(=O)[C@@H](Cc2c[nH]c3ccccc23)NC(=O)[C@H](Cc2ccccc2)NC(=O)[C@@H](NC(=O)[C@H](N)Cc2ccccc2)CSSC[C@@H](C(=O)N[C@H](CO)[C@@H](C)O)NC1=O,outcome,[1],inactive
same,outcome,[2],inactive
same,outcome,[3],inactive
same,outcome,[4],inactive
same,fold change,[5]; [8],0.862 (inactive)
same,fold change,[5]; [9],0.995
same,cell count,[5]; [10],9290
same,cell count,[5]; [11],10800
same,z-score,[6]; [12],0.396 (inactive)
same,z-score,[6]; [13],-0.498
CNC(=O)c1cccc2cc(Oc3ccnc4cc(OCC5(N)CC5)c(OC)cc34)ccc12,AC50,[1],1.48 µM (active)
same,AC50,[2],1.32 µM (active)
same,AC50,[3],1.86 µM (active)
same,IC50,[7],7.42 µM (active)
Cn1ncc(Cl)c1-c1cc(C(=O)N[C@H](CN)Cc2cccc(F)c2)sc1Cl,AC50,[1],5.9 µM (active)
same,AC50,[2],2.95 µM (active)
same,AC50,[3],3.72 µM (active)
same,outcome,[7],inactive
Cc1ccc(-n2nc(C(C)(C)C)cc2NC(=O)NCc2cc(F)ccc2Oc2ccc3c(cnn3CCO)c2)cc1,AC50,[1],10.5 µM (active)
same,AC50,[2],6.61 µM (active)
same,AC50,[3],5.25 µM (active)
same,IC50,[7],18.6 µM (active)
CN1CCN(c2ccc(-c3cccc(CN4CCOCC4)c3)cc2NC(=O)c2c[nH]c(=O)cc2C(F)(F)F)CC1,outcome,[1],inactive
same,outcome,[2],inactive
same,outcome,[3],inactive
same,outcome,[7],inactive
Cc1nc(-c2cn3c(n2)-c2ccc(-c4cnn(C(C)(C)C(N)=O)c4)cc2OCC3)n(C(C)C)n1,AC50,[1],0.525 µM (active)
same,AC50,[2],0.295 µM (active)
same,AC50,[3],0.105 µM (active)
same,IC50,[7],1.66 µM (active)
Cc1ncc(NC(=O)c2ccc(CN3CCN(C)CC3)c(C(F)(F)F)c2)cc1Nc1nccc(-c2cccnc2)n1,AC50,[1],23.5 µM (active)
same,AC50,[2],9.34 µM (active)
same,AC50,[3],18.6 µM (active)
same,outcome,[7],inactive
Cc1ccc(Sc2ccccc2N2CCNCC2)c(C)c1,AC50,[1],11.8 µM (active)
same,AC50,[2],16.6 µM (active)
same,AC50,[3],10.5 µM (active)
same,AC50,[4],9.34 µM (active)
same,fold change,[5]; [8],0.93 (inactive)
same,fold change,[5]; [9],0.501
same,cell count,[5]; [10],4800
same,cell count,[5]; [11],5160
same,z-score,[6]; [12],-0.442 (inactive)
same,z-score,[6]; [13],-1.42
C[C@H]1COCCN1c1cc(C2(S(=O)(=O)C3CC3)CC2)nc(-c2ccc(NC(=S)NCCO)cc2)n1,AC50,[1],0.295 µM (active)
same,AC50,[2],0.332 µM (active)
same,AC50,[3],0.0263 µM (active)
same,IC50,[7],4.68 µM (active)
COc1cc(/C=C(\C#N)C(=O)Nc2nnc(C(F)(F)F)s2)ccc1OCc1ccc(C(F)(F)F)cc1C(F)(F)F,AC50,[1],5.25 µM (active)
same,AC50,[2],4.17 µM (active)
same,AC50,[3],3.72 µM (active)
same,AC50,[4],14.8 µM (active)
same,fold change,[5]; [8],0.986 (inactive)
same,fold change,[5]; [9],0.417
same,cell count,[5]; [10],1620
same,cell count,[5]; [11],1640
Cc1ccc(S(=O)(=O)Cc2nc(-c3ccc(C(=O)NCc4cccnc4)cc3)oc2C)cc1,AC50,[1],0.0525 µM (active)
same,AC50,[2],0.0166 µM (active)
same,AC50,[3],0.0148 µM (active)
same,AC50,[4],0.0209 µM (active)
same,fold change,[5]; [8],0.957 (inactive)
same,fold change,[5]; [9],0.598
same,cell count,[5]; [10],5090
same,cell count,[5]; [11],5320
same,z-score,[6]; [12],-0.778 (inactive)
same,z-score,[6]; [13],-0.8
Cc1c(NC(=O)OCC2COCCN2)cn2ncnc(Nc3ccc4c(cnn4Cc4cccc(F)c4)c3)c12 (stereo not given),AC50,[1],18.6 µM (active)
same,AC50,[2],23.5 µM (active)
same,AC50,[3],23.5 µM (active)
same,AC50,[4],20.9 µM (active)
same,fold change,[5]; [8],1.04 (inactive)
same,fold change,[5]; [9],0.875
same,cell count,[5]; [10],4510
same,cell count,[5]; [11],4340
same,z-score,[6]; [12],-0.264 (inactive)
same,z-score,[6]; [13],0.355
Cc1cc(F)c(C(=O)Nc2cccc(-c3nncn3C(C)C)n2)cc1-n1cnc(C2CC2)c1,AC50,[1],16.6 µM (active)
same,AC50,[2],18.6 µM (active)
same,AC50,[3],18.6 µM (active)
same,IC50,[7],18.6 µM (active)
COc1cc([C@@H](CC(=O)O)c2ccc(C)c(CN3C[C@@H](C)Oc4ccccc4S3(=O)=O)c2)cc2nnn(C)c12,outcome,[1],inactive
same,outcome,[2],inactive
same,outcome,[3],inactive
same,outcome,[7],inactive
CC(=O)N1CCC(Nc2cc(C(=O)NC[C@H](O)CN3CCc4ccccc4C3)ncn2)CC1,outcome,[1],inactive
same,outcome,[2],inactive
same,outcome,[3],inactive
same,outcome,[7],inactive
COc1ccc([C@@H](O)[C@@H](C)Oc2ccc([C@H]3O[C@H](c4ccc(O[C@H](C)[C@H](O)c5ccc(OC)c(OC)c5)c(OC)c4)[C@H](C)[C@H]3C)cc2OC)cc1OC,AC50,[1],20.9 µM (active)
same,AC50,[2],5.9 µM (active)
same,AC50,[3],10.5 µM (active)
same,IC50,[7],11.8 µM (active)
C/C(=N\NC(=O)c1cccc(S(=O)(=O)N2CCOCC2)c1)c1cc(Cl)ccc1O,AC50,[1],18.6 µM (active)
same,AC50,[2],9.34 µM (active)
same,AC50,[3],16.6 µM (active)
same,outcome,[7],inactive
COc1ncc(-c2ccc3c(Nc4cc(Oc5cc(F)cc(F)c5)cc(C(=O)O)c4)c(S(=O)(=O)NC4CC4)cnc3c2)c(OC)n1,outcome,[1],inactive
same,outcome,[2],inactive
same,outcome,[3],inactive
same,outcome,[7],inactive
C[C@@H](c1ccc2nccn2c1)n1nnc2ncc(-c3cnn(C)c3)nc21,outcome,[1],inactive
same,outcome,[2],inactive
same,outcome,[3],inactive
same,outcome,[7],inactive
